Screening data (PubChem)
NS1 inh: blocks influenza NS1 protein function | Potency, µM (titrated, usually from 46.1 µM) | hit rate 0.4% among 270,000; calls by dose curve; note: actives are rising curves; nearly all actives have a fitted effect of over 50% in size
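Read-out: OD600 growth recovery of NS1-expressing budding yeast. Cells grown overnight at 30C in -URA glucose medium, washed, resuspended and diluted 1:100 in 2% galactose assay medium, pH 6.0. Same strain lacking NS1 served as positive control.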
Pf growth 96h: inhibits malaria parasite growth, 96 h. Potency, µM (top dose mostly 28.7 µM), hits mostly inhibitors. P. falciparum luciferase reporter growth, 96 h. AID 504834. hit rate 6.9% among 320,000
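Compounds incubated with erythrocytes infected by luciferase-expressing P. falciparum (2% hematocrit, 0.05% parasitemia final) for 96 hours, 37 C in 5% CO2. Growth inhibition scored as decreased luciferase luminescence.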
Pf growth 48h: inhibits P. falciparum growth in the first generation, 48 h | P. falciparum luciferase growth in erythrocytes, 48 h | hit rate 5.9% among 310,000 | Potency, µM (series often up to 28.7 µM), usual class: inhibitors
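Parasite viability was followed by luminescence of a genomically integrated firefly luciferase. Cultures held 0.1% parasitemia at 2% hematocrit (final), incubated under 5% CO2 at 37 C.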
Sm TGR inh: inhibitors of Schistosoma mansoni thioredoxin glutathione reductase. Q962Y6. purified TGR, DTNB reduction, TNB absorbance 405 nm. Potency, µM (highest dose often 114 µM), actives largely listed as inhibitors. hit rate 3% among 360,000. AID 485364; note: nearly all actives have a fitted effect of over 60% in size
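Kinetic colorimetric format: TGR-catalysed, NADPH-driven DTNB reduction monitored via TNB absorbance. Enzyme dispensed at 20 nM; compound exposure 15 min at room temperature before reaction start.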
CHX counter: counter-screen for Shiga toxin inhibitors: cycloheximide protein synthesis inhibition; cell reporter, cycloheximide protein synthesis inhibition counterscreen; AID 2314; max response, %; hit rate 12% among 300,000; in the data active = max response mostly above about 13%, no sharp cut-off; inactive = mostly below about 14%; note: read at 38.3 µM for the half of the compounds with a filed dose
Shiga toxin inh: blocks Shiga toxin action in Vero cells; Vero cells, Shiga toxin protein synthesis inhibition reporter; inhibition, % at 38.7 µM; hit rate 9.2% among 290,000; in the data active = inhibition mostly above about 28%, no sharp cut-off; inactive = mostly below about 43%
Hits are given with their value; - = inactive; ? = inconclusive; . = no result shown. A selection: hits, their analogues and other compounds. The true share with any hit is near 21%. Unless noted, calls come from the whole dose curve; as a rule, active = well fitted curve in the direction sought with a large enough effect; inconclusive = small, poorly fitted or top-dose-only effect, or another doubt; inactive = no such curve, though single readings can be large; an effect the other way counts as inactive or inconclusive.

SMILES	NS1 inh	Pf growth 96h	Pf growth 48h	Sm TGR inh	CHX counter	Shiga toxin inh
COc1ccc(CCNC(=O)c2c[nH]c3ccc(F)cc3c2=O)cc1OC	-	-	11.7µM	-	-	.
CCOC(=O)Cc1csc(NC(=O)CN2CCN(c3ccccc3)CC2)n1	-	-	-	-	-	.
CC(=O)Nc1ccc(OS(=O)(=O)O)cc1	.	.	.	.	-	-
COc1ccccc1-c1c(C)oc2c(CN3CCCC(C)C3)c(O)ccc2c1=O (centres undefined)	-	10µM	13µM	-	-	-
O=C(c1ccc(Cl)cc1)N1CCC(c2nc(-c3cccs3)no2)CC1	-	-	-	-	-	-
O=C1CC(c2ccccc2Cl)=NN(c2ncnc3ccccc23)C1=O	.	-	-	-	40.9	93.7
O=C(OCC(=O)N1CCC(Cc2ccccc2)CC1)c1ccc(CO)cc1	.	?	?	-	.	.
Cc1ccc(CN2CCC(Oc3cccc(C(=O)NCc4cccnc4)c3)CC2)o1	-	-	?	32µM	-	-
CCCN1CCc2cc(O)cc3c2C1Cc1ccc(O)c(O)c1-3 (centres undefined)	-	.	.	.	.	.
CCOc1cc(-n2nc(C)c(C#N)c2N)nc(SC)n1	-	-	-	-	-	-
CC(=O)Nc1ccc(Nc2ccccc2)cc1	-	-	-	-	27	59
CSc1ncccc1C(=O)NC(C)CCc1ccccc1 (centres undefined)	-	-	-	-	-	-
CCC(C)Nc1nc(N)c([N+](=O)[O-])c(Nc2cc(OC)ccc2OC)n1 (centres undefined)	-	?	?	-	-	-
CCOc1ccccc1CNC(=O)c1cnc2sc(N3CCCCCC3)nn2c1=O	.	.	.	-	.	.
CC(/C=C\c1ccccc1)=C/C(=O)O	-	-	-	-	-	-
Cc1ccc(N(C)C(=O)Cn2nc(Cc3ccncc3)c3ccccc3c2=O)cc1C	.	.	.	-	.	.
CC(c1nccs1)N(C)C(=O)c1cn(Cc2cccc3ccccc23)nn1 (centres undefined)	-	-	-	-	40.3	123.2
Cc1ccc(Nc2nc(N)nc(CN3CCCCCC3)n2)cc1	-	.	-	40µM	-	-
CCn1ccc2cc(S(=O)(=O)N3CCC(C(=O)NCCc4ccc(SC)cc4)CC3)ccc21	.	.	.	-	.	.
CC(C)CC1NC(=O)c2ccccc2-n2c1nc1ccc(F)cc1c2=O (centres undefined)	.	-	-	-	.	.
COc1ccc2nc(-c3cccc(N)c3)[nH]c2c1	-	-	-	?	18	-
CCn1cc(/C=N\NC(=O)c2ccc3c(c2)c(C)c(C)n3Cc2ccccc2)c(C)n1	-	10µM	.	-	-	-
COCCNC(=O)c1cccc(OC2CCN(Cc3ccc(C(=O)OC)cc3)CC2)c1	-	?	?	-	-	-
Cc1ccc(C)c(NC(=O)CSc2nnc(CNC(=O)c3ccccc3)n2-c2ccccc2)c1	.	.	.	-	.	.
NS(=O)(=O)c1ccc(CCNC(=O)C(=O)c2cn(CC(=O)N3CCCC3)c3ccccc23)cc1	-	?	?	-	-	-
SMILES	NS1 inh	Pf growth 96h	Pf growth 48h	Sm TGR inh	CHX counter	Shiga toxin inh
O=C(O)CCc1ccc(-c2cccs2)n1NC(=O)c1ccc(Cl)cc1Cl	-	-	.	-	-	-
CC(=O)c1cccc(NC(=O)N2CCC(NC(=O)C34CC5CC(CC(C5)C3)C4)CC2)c1	.	-	?	-	-	-
CCN(CC)c1ccc(/C=C(/C#N)C(=O)NCc2ccccc2)o1	-	?	-	35µM	50	102
O=C1C=CC(=Nc2cccc3c(N=C4C=CC(=O)O4)cccc23)O1	-	.	.	.	.	.
CCN(CC)S(=O)(=O)c1ccc2[nH]cc(C(=O)NCCc3ccc(OC)c(OC)c3)c(=O)c2c1	-	8.28µM	?	-	-	-
O=C(CC(SCCO)c1ccc2c(c1)OCO2)c1ccco1 (centres undefined)	-	-	-	-	48	123
c1cncc(-c2nc3c(ccc4ccccc43)[nH]2)c1	-	?	?	-	12	77
CCOc1ccc(/C(O)=C2/C(=O)C(=O)N(c3cc(C)on3)C2c2ccc(C(=O)OC)cc2)cc1 (centres undefined)	-	-	-	-	-	-
O=C(/C=C/c1cccs1)Nc1scc(-c2ccccc2)c1C(=O)O	.	-	-	-	44.2	91.5
Cc1nc(CS(=O)(=O)c2ccccn2)sc1C(=O)NNC(=O)c1ccccc1	-	-	-	-	-	-
O=P(OC1CCCCC1)(OC1CCCCC1)C(O)c1c(Cl)cccc1Cl (centres undefined)	-	5.2µM	10µM	-	-	-
